# Measurements as given in PubChem BioAssay (EPA / NIEHS).
# Results filed as inconclusive are left out. The source made the active and inactive calls. The calls were made as follows, unless noted: active = hit-call score of the fitted dose curve at least 0.9, where 1 is the maximum; inactive = score below 0.9.
# Experiments:
# [1] = CCTE_Shafer_MEA_dev_burst_rate: CCTE's Neural Network Formation Assay for Burst Rate, Shafer Lab (AID 2284042)
# Method in brief: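 Rat primary cortical cultures on PEI/laminin MEA; compound from plating, re-dosed at DIV 5, 9 media change. Single-electrode bursts/recording length, well mean of active electrodes; AUC over DIV 5–12 recordings; loss-of-signal vs DMSO.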
# [2] = CCTE_Shafer_MEA_dev_bursting_electrodes_number: CCTE's Neural Network Formation Assay for Number of Bursting Electrodes, Shafer Lab (AID 2284043; active = hit-call score of the fitted dose curve at least 0.9, where 1 is the maximum;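 as to AC50: potency is for loss of bursting electrodes relative to DMSO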)
# Method in brief: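 Primary rat cortical neurons were cultured on PEI-coated 48-well MEA plates (16 electrodes/well) and exposed from plating through day 12, with compound renewed at feeds on DIV 5 and 9. Electrodes bursting ≥1 per 2 min were counted on DIV 5, 7, 9, 12; trapezoidal AUC taken.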
# [3] = CCTE_Shafer_MEA_dev_per_burst_interspike_interval: CCTE's Neural Network Formation Assay for Burst Interspike Interval, Shafer Lab (AID 2284044);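 also: mean spike spacing inside bursts as AUC over recordings on days 5 7 9 12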
# Method in brief: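 Rat cortical primary cultures, 16 electrodes/well; compound from plating, renewed with full media change DIV 5 and 9. Spikes via adaptive detector; per-burst ISI well-mean over active bursting electrodes; AUC of DIV 5/7/9/12 recordings; loss-direction fit vs DMSO.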
# [4] = CCTE_Shafer_MEA_dev_burst_duration_mean: CCTE's Neural Network Formation Assay for Mean Burst Duration, Shafer Lab (AID 2284045)
# Method in brief: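 Primary rat cortical neurons on PEI-coated 16-electrode MEA wells, exposed from plating through day 12 with compound renewed at DIV 5 and 9; spontaneous activity recorded days 5, 7, 9, 12. Well-mean burst duration collapsed as trapezoidal AUC, fitted for loss versus DMSO.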
# [5] = CCTE_Shafer_MEA_dev_inter_network_spike_interval_mean: CCTE's Neural Network Formation Assay for Mean Inter-network Spike Interval, Shafer Lab (AID 2284047)
# Method in brief: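 Primary rat cortical neurons on PEI-coated 48-well MEAs (16 electrodes/well) were exposed from plating day 0 to DIV 12, with dosing renewed at DIV 5 and 9. Recordings at DIV 5, 7, 9, 12 were collapsed by trapezoidal AUC, loss-of-signal fit vs DMSO.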
# [6] = CCTE_Shafer_MEA_dev_network_spike_number: CCTE's Neural Network Formation Assay for Number of Network Spikes, Shafer Lab (AID 2284048);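 also: synchronized bursts across electrodes counted on days 5 7 9 12 and integrated as AUC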;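 as to AC50: fit as a loss of signal meaning fewer network spikes than DMSO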
# Method in brief: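 Primary rat cortical neurons were seeded at 1.5 x 10^5 cells/well on PEI-coated 16-electrode MEA wells with laminin, exposed from plating day 0, compound renewed at DIV 5 and 9. Network spikes were recorded on days 5, 7, 9, 12 and summarized as trapezoidal AUC versus DMSO.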
# [7] = CCTE_Shafer_MEA_dev_network_spike_peak: CCTE's Neural Network Formation Assay for Mean Number of Electrodes in Network Spike, Shafer Lab (AID 2284049);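 as to AC50: fitted for loss of signal meaning fewer electrodes in network spikes than DMSO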
# Method in brief: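 Continuous 12-day exposure of rat cortical cultures, starting at plating, on MEA plates. Endpoint: electrodes participating in network-spike peaks, AUC across DIV 5–12, DMSO as negative control.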
# [8] = CCTE_Shafer_MEA_dev_spike_duration_mean: CCTE's Neural Network Formation Assay for Mean Spike Duration, Shafer Lab (AID 2284051);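 also: mean network spike duration pooled as area under curve over DIV 5 to 12 recordings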;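 as to AC50: potency for a decrease in mean network spike duration versus DMSO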
# Method in brief: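 Rat cortical primary cultures, 48-well MEA (16 electrodes/well); compound from plating, renewed DIV 5, 9. Network spike duration (AxIS adaptive detector) recorded DIV 5/7/9/12, combined as trapezoidal AUC; loss direction vs DMSO.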
# [9] = CCTE_Shafer_MEA_dev_network_spike_duration_std: CCTE's Neural Network Formation Assay for Standard Deviation of Network Spike Duration, Shafer Lab (AID 2284052);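 also: area under curve of spike duration SD across recording days 5 to 12; hits are decreases in network spike duration SD versus DMSO vehicle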
# Method in brief: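 Rat cortical cultures, 1.5 x 10^5 cells/well, exposed continuously from plating to DIV 12 with media/compound renewal at DIV 5, 9. Spontaneous activity recorded DIV 5/7/9/12, AxIS adaptive spike detector; AUC across days; negative direction vs DMSO.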
# [10] = CCTE_Shafer_MEA_dev_per_network_spike_spike_number_mean: CCTE's Neural Network Formation Assay for Mean Number of Spikes in a Network Spike, Shafer Lab (AID 2284053);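 as to AC50: fitted as decrease in spikes per network spike relative to DMSO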
# Method in brief: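 Rat cortical primary cultures on 48-well MEA; compound from day 0, re-dosed with full media change DIV 5, 9. Recorded DIV 5, 7, 9, 12; spikes in 0.05 s window at network-spike peak ÷ total network spikes; AUC; loss vs DMSO.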
# [11] = CCTE_Shafer_MEA_dev_LDH: CCTE's Lactate Dehydrogenase Assay for Cytotoxicity in the Neural Network Formation Assay, Shafer Lab (AID 2284068; active = hit-call score of the fitted dose curve at least 0.9, where 1 is the maximum;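 also: exposure for twelve days from plating with re-dosing on DIV 5 and 9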)
# Method in brief: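 Rat cortical primary neurons, MEA culture; dosing day 0–12, full medium plus compound exchange DIV 5, 9. Read-out: LDH enzyme activity, spectrophotometric. DMSO = negative control/baseline; signal loss → cytotoxicity.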
# [12] = CCTE_Shafer_MEA_dev_AB: CCTE's Alamar Blue Assay for Cytotoxicity in the Neural Network Formation Assay, Shafer Lab (AID 2284083; active = hit-call score of the fitted dose curve at least 0.9, where 1 is the maximum;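 also: resazurin reduction fluorescence as viability of cultured neurons; twelve days of exposure from plating with re-dosing on DIV 5 and 9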)
# Method in brief: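 Rat cortical primary cultures, 1.5 x 10^5 cells/well on MEA; continuous compound exposure over 12 days of network development, re-dosed with full medium change DIV 5 and 9. Alamar Blue fluorescence; loss of signal = cytotoxicity vs DMSO baseline.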
# [13] = CCTE_Shafer_MEA_dev_mutual_information_norm: CCTE's Neural Network Formation Assay for Mutual Information Normalization, Shafer Lab (AID 2284091);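 as to AC50: mutual information between electrodes summarised as area under curve across four recording days; potency is for a decrease in mutual information relative to DMSO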
# Method in brief: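 Rat cortical cultures, 48-well MEA, continuous exposure DIV 0–12 with full media/compound change DIV 5 and 9. Readout: inter-electrode mutual information, AxIS adaptive spike detection; AUC across DIV 5/7/9/12 recordings; DMSO baseline, negative fitting direction.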
# [14] = CCTE_Shafer_MEA_dev_correlation_coefficient_mean: CCTE's Neural Network Formation Assay for Mean Correlation Coefficient, Shafer Lab (AID 2284093);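 as to AC50: well mean pairwise spike train correlation integrated as AUC over recording days 5 to 12; potency fitted for loss of correlation relative to DMSO vehicle wells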
# Method in brief: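 Rat cortical cultures, 1.5 x 10^5 cells/well, dosed from day 0 for 12 days. Spontaneous spikes recorded DIV 5/7/9/12; electrode-pair correlation coefficients averaged, AUC taken. Fit in loss direction vs DMSO.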
# [15] = CCTE_Shafer_MEA_acute_AB: CCTE's Alamar Blue Assay for Cytotoxicity in the Neural Acute Assay, Shafer Lab (AID 2284069; active = hit-call score of the fitted dose curve at least 0.9, where 1 is the maximum;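 also: active compounds lower the viability signal compared with DMSO wells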)
# Method in brief: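 Read-out: resazurin fluorescence (ex 544, em 590 nm) after CTB reagent at 1:6 dilution in fresh media. Cells: primary rat cortical neuron networks, DIV 13 or 15, chemically exposed on MEA plates; DMSO as negative control/baseline.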
# [16] = CCTE_Shafer_MEA_acute_LDH: CCTE's Lactate Dehydrogenase Assay for Cytotoxicity in the Neural Acute Assay, Shafer Lab (AID 2284086; active = hit-call score of the fitted dose curve at least 0.9, where 1 is the maximum;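 also: active means LDH release rises above DMSO vehicle level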)
# Method in brief: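 Primary rat cortical neurons on 48-well MEA plates, treated on day 13 or 15 post-plating. After the 40-min recording with compound, medium LDH release was read by absorbance at 490 nm. Gain of signal was fitted against DMSO negative control.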
# [17] = system: DIO2 (gene 1734); assay: CCTE_GLTED_hDIO2: CCTE's human Deiodinase 2 (DIO2) Inhibition Assay, Great Lakes Toxicology and Ecology Division (GLTED) Lab (AID 2284050; active = hit-call score of the fitted dose curve at least 0.9, where 1 is the maximum)
# Method in brief: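 Cell-free human DIO2 enzyme was incubated with test chemical for 3 h; iodide liberated from substrate was then quantified by the Sandell-Kolthoff reaction (absorbance), run in triplicate. Loss of signal versus DMSO baseline indicated inhibition.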
# [18] = system: DIO3 (gene 1735); assay: CCTE_GLTED_hDIO3: CCTE's human Deiodinase 3 (DIO3) Inhibition Assay, Great Lakes Toxicology and Ecology Division (GLTED) Lab (AID 2284055; active = hit-call score of the fitted dose curve at least 0.9, where 1 is the maximum;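 also: potency is for inhibition seen as loss of released iodide signal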)
# Method in brief: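 Cell-free assay with human DIO3 enzyme produced by adenovirus expression; enzyme incubated with test chemical for 3 hours. Liberated iodide then measured by Sandell-Kolthoff absorbance; loss of signal versus DMSO baseline indicates inhibition, run in triplicate.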
smiles,measurement,setting,value
O=C(CC(=O)C(F)(F)C(F)(F)C(F)(F)F)c1cccs1,outcome,[1],inactive
same,AC50,[2],8.13 µM (active)
same,outcome,[3],inactive
same,outcome,[4],inactive
same,outcome,[5],inactive
same,outcome,[6],inactive
same,AC50,[7],7.42 µM (active)
same,AC50,[8],7.7 µM (active)
same,outcome,[9],inactive
same,AC50,[10],3.72 µM (active)
same,AC50,[11],8.63 µM (active)
same,AC50,[12],9.02 µM (active)
same,outcome,[13],inactive
same,AC50,[14],7.75 µM (active)
O=C(F)C(F)(F)C(F)(F)C(F)(F)C(=O)F,outcome,[1],inactive
same,outcome,[2],inactive
same,outcome,[3],inactive
same,outcome,[4],inactive
same,outcome,[5],inactive
same,outcome,[6],inactive
same,outcome,[7],inactive
same,outcome,[8],inactive
same,outcome,[9],inactive
same,outcome,[10],inactive
same,outcome,[12],inactive
same,outcome,[13],inactive
same,outcome,[14],inactive
FCOC(C(F)(F)F)C(F)(F)F,outcome,[1],inactive
same,outcome,[2],inactive
same,outcome,[3],inactive
same,outcome,[4],inactive
same,outcome,[5],inactive
same,outcome,[6],inactive
same,outcome,[7],inactive
same,outcome,[8],inactive
same,outcome,[9],inactive
same,outcome,[10],inactive
same,outcome,[12],inactive
same,outcome,[13],inactive
same,outcome,[14],inactive
CN(CCO)S(=O)(=O)C(F)(F)C(F)(F)C(F)(F)C(F)(F)C(F)(F)C(F)(F)C(F)(F)C(F)(F)F,outcome,[1],inactive
same,outcome,[2],inactive
same,outcome,[3],inactive
same,outcome,[4],inactive
same,outcome,[5],inactive
same,outcome,[6],inactive
same,outcome,[7],inactive
same,outcome,[8],inactive
same,outcome,[9],inactive
same,outcome,[10],inactive
same,outcome,[13],inactive
same,outcome,[14],inactive
OCC(CO)(CBr)CBr,outcome,[15],inactive
same,outcome,[16],inactive
O=P(O)(O)CCC(F)(F)C(F)(F)C(F)(F)C(F)(F)C(F)(F)C(F)(F)C(F)(F)C(F)(F)F,outcome,[1],inactive
same,AC50,[2],2.39 µM (active)
same,outcome,[3],inactive
same,outcome,[4],inactive
same,outcome,[5],inactive
same,AC50,[6],4.29 µM (active)
same,AC50,[7],4.22 µM (active)
same,AC50,[17],146 µM (active)
same,AC50,[8],7.74 µM (active)
same,outcome,[9],inactive
same,AC50,[10],4.23 µM (active)
same,AC50,[11],8.87 µM (active)
same,AC50,[12],8.79 µM (active)
same,AC50,[13],4.31 µM (active)
same,AC50,[14],6.27 µM (active)
O=CC(F)(F)C(F)(F)C(F)(F)C(F)F,outcome,[1],inactive
same,outcome,[2],inactive
same,outcome,[3],inactive
same,outcome,[4],inactive
same,outcome,[5],inactive
same,outcome,[6],inactive
same,outcome,[7],inactive
same,outcome,[8],inactive
same,outcome,[9],inactive
same,outcome,[10],inactive
same,outcome,[13],inactive
same,outcome,[14],inactive
Cc1cc(Cc2cc(C)cc(C(C)(C)C)c2O)c(O)c(C(C)(C)C)c1,AC50,[17],97.6 µM (active)
same,AC50,[18],14.2 µM (active)
COC(=O)C(F)(F)C(F)(F)C(F)(F)C(F)(F)C(F)(F)F,outcome,[1],inactive
same,outcome,[3],inactive
same,outcome,[4],inactive
same,outcome,[5],inactive
same,outcome,[6],inactive
same,outcome,[7],inactive
same,outcome,[8],inactive
same,outcome,[9],inactive
same,outcome,[10],inactive
same,outcome,[13],inactive
same,outcome,[14],inactive
